In the library only some 1.9% were active in any assay of this set; here they are far more common.
S1P4 antagonist = S1P4 receptor antagonists, primary screen, cell-based; S1P4-expressing cells, antagonist mode, reporter read-out; inhibition, % at 4.98 µM; 220,000 compounds, 0.26% hits; in the data active means inhibition above about 29%;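 further: 0% = wells stimulated with agonist and 100% = vehicle wells without agonist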
Pf gamet viab = late stage P. falciparum gametocyte viability inhibitors, primary screen, ATP luminescence, HTS; P. falciparum stage V gametocytes, 24 h; inhibition, % at 10.9 µM; 150,000 compounds, 0.065% hits;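 active means inhibition above the mean plus 3 SD of compounds within the control limits, set per campaign, cut at about 38% in these data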;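 further: 0% = DMSO wells and 100% = medium only without gametocytes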
EP2 mod = EP2 receptor modulators, cAMP readout, primary screen, cell-based, HTRF cAMP, PGE2 stimulation; Prostaglandin E2 receptor EP2 subtype (Homo sapiens), P43116; EP2-expressing cells, cAMP HTRF FRET, PGE2 co-stimulation; induction, % at 25 µM; 260,000 compounds, 0.83% hits;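 active means compounds whose cAMP rise, as percent of the full-agonist control response, exceeds 60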;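 further: rat C6 glioma line stably carrying human EP2 under a CMV promoter; the protocol text gives 20 µM as final concentration; 100% = response of wells given 1 µM PGE2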
Target sequence (P43116 whole entry, looked up): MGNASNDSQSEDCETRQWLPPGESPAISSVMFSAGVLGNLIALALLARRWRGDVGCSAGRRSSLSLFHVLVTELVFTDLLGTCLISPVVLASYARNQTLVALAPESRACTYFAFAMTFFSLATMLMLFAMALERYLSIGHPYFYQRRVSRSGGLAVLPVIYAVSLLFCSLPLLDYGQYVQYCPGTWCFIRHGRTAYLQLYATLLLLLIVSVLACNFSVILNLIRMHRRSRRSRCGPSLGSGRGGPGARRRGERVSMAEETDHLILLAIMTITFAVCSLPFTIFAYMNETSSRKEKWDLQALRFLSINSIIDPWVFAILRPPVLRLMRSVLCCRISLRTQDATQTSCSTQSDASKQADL
S1P4 agonist = S1P4 receptor agonists, primary screen, cell-based; activation, % at 4.98 µM; AID 1509, 2009; 220,000 compounds, 0.35% hits; Sphingosine 1-phosphate receptor 4 (Homo sapiens), O95977; S1P4-expressing cell line, agonist reporter assay; in the data active means activation above about 11%;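 further: 0% = DMSO vehicle and 100% = reference agonist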
S1P3 antagonist = S1P3 receptor antagonists, primary screen, cell-based | Sphingosine 1-phosphate receptor 3 (Homo sapiens), Q99500 | CHO S1P3 NFAT-BLA reporter, FRET fluorescence, antagonist mode | inhibition, % at 4.98 µM | 170,000 compounds, 0.27% hits;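 active means inhibition above the plate cutoff, the mean inhibition of test wells on that plate plus 3 SD, cut at about 28% in these data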;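 further: cells challenged with S1P at its EC80 of 0.8 µM; blue over green emission ratio from cleaved BLA substrate after 4 h stimulation; 0% = S1P-stimulated wells and 100% = unstimulated DMSO-only wells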
PGE2 EP2 inh = human EP2 receptor antagonists, primary screen, TR-FRET cAMP, C6 glioma cells; inhibition, % at 25 µM; Prostaglandin E2 receptor EP2 subtype (Homo sapiens), P43116; C6 glioma cells expressing human EP2; cells stimulated with saturating PGE2; 260,000 compounds, 0.52% hits;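 active means percent inhibition above 40 after rounding to a whole number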;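 further: rat C6 glioma host cells with rolipram phosphodiesterase inhibitor present; the protocol text gives 20 µM as final concentration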
An asterisk follows results filed as active; x = no result shown; ! = not active in a repeat.

SMILES | S1P4 antagonist | Pf gamet viab | EP2 mod | S1P4 agonist | S1P3 antagonist | PGE2 EP2 inh
CCCn1nc(CC(=O)N2CCCCC2CN2CCCCC2)c2ccccc2c1=O (stereo unspecified) | x | x | -8 | x | x | 5
Cc1nc2c(=O)n(C)c(=O)nc-2n(C)n1 | 97* | -8 | -164 | 2 | x | 34
CCCOc1c(CN2C3CCC2CC(O)(c2ccc(OC)cc2)C3)cccc1OC (stereo unspecified) | x | x | -38 | x | x | 5
C[C@]12CC[C@H](O[C@@H]3O[C@H](CO)[C@@H](O)[C@H](O)[C@H]3O)C[C@@H]1CC[C@@H]1[C@@H]2CC[C@]2(C)[C@@H](C3=CCOC3=O)CC[C@@]12O | x | x | -2 | x | x | 53*
OC1(c2ccc(F)cc2)CC2CCC(C1)N2Cc1nnnn1Cc1ccco1 (stereo unspecified) | x | x | -46 | x | x | 9
CCOC(=O)CC1=C(C(=O)OCC)C2(C(=O)N(C)c3ccccc32)C(C#N)=C(N)O1 (stereo unspecified) | x | x | -4 | x | x | 9
C#CCOc1cccc(CN2C3CCC2CC(O)(c2ccc(F)cc2)C3)c1 (stereo unspecified) | x | x | -28 | x | x | 4
C=CCN1C(=O)CN=C(c2ccc(F)cc2)c2c1sc1c2CCCC1 | x | x | 65* | x | x | 3
CN1CCN(c2ccc(S(C)(=O)=O)cc2[N+](=O)[O-])CC1 | -10 | 20 | -1 | 0 | -2 | 9
C[C@]12CC[C@@H]3[C@H](CCC4=CC(=O)CC[C@]43C)[C@]1(O)CC[C@@]2(O)C(=O)CO | x | x | -3 | x | x | 55*
CC(Cc1ccccn1)N(C)Cc1cnc(N2CCCCC2)nc1 (stereo unspecified) | x | x | -19 | x | x | 6
O=C1NC(=O)N(Cc2ccccc2)C(=O)/C1=C\C=C\c1ccco1 | -20 | -3 | -65 | 0 | -16 | 63*
CN1C(=O)/C(=C/C=C/c2ccco2)C(=O)NC1=S | -25 | -1 | -17 | 2 | -9 | 7
CCCOc1c(CN2C3CCC2CC(O)(c2nccn2C)C3)cccc1OC (stereo unspecified) | x | x | 3 | x | x | 3
CO[C@@H]([CH2][Hg][n]1cnc2c1c(=O)n(C)c(=O)n2C)CN1C(=O)c2ccccc2S1(=O)=O | x | x | 30 | x | x | 49*
O=C1NC(=O)N(c2ccccc2)C(=O)/C1=C/C=C/c1ccco1 | -1 | -6 | -102 | 2 | -2 | 47*
O=C(CN1C2CCC1CC(O)(c1ccco1)C2)NCc1ccc(F)cc1 (stereo unspecified) | x | x | -14 | x | x | x
Cc1cccc(N2C(=O)NC(=O)/C(=C\C=C\c3ccco3)C2=O)c1 | -3 | -17 | -109 | 2 | -7 | 44*
CN(C)CCN(C)C(=O)Cc1csc(-c2ccccc2F)n1 | x | x | -5 | x | x | 5
CN1CCN(CC(C)(C)CN2C3CCC2CC(O)(c2ccccc2F)C3)CC1 (stereo unspecified) | x | x | -21 | x | x | 0
O=C(O)c1cccc([As]=[As]c2cccc(C(=O)O)c2)c1 (stereo unspecified) | x | x | 27 | x | x | 42*
CCCCCn1c(=O)c(C(=O)NCc2ccco2)c(O)c2ccccc21 | -12 | 12 | 58 | 1 | 0 | 5
COc1ccc2c(c1OC)C(=O)O[C@H]2[C@H]1c2cc3c(cc2CCN1C)OCO3 | x | x | -27 | x | x | 11
CCc1cccc2c(CC(=O)N(C)CCN(C)C)c(C)[nH]c12 | x | x | -3 | x | x | 3
CC(=O)[C@H]1CC[C@H]2[C@@H]3CC[C@H]4C[C@H](O)CC[C@]4(C)[C@H]3C(=O)C[C@]12C | 2 | x | 18 | -2 | 0 | 17
SMILES | S1P4 antagonist | Pf gamet viab | EP2 mod | S1P4 agonist | S1P3 antagonist | PGE2 EP2 inh
O=c1c2ccccc2[se]n1-c1ccccc1 | 22 | x | -2 | 3 | -4 | 47*!
CC(C)[C@]12O[C@H]1[C@@H]1O[C@]13[C@]1(O[C@H]1C[C@H]1C4=C(CC[C@@]13C)C(=O)OC4)[C@@H]2O | 107* | x | x | -1 | 105* | 10
CCCOc1ccccc1CN1C2CCC1CC(O)(c1nccn1C)C2 (stereo unspecified) | x | x | -3 | x | x | 4
Nc1nc2c(c(=S)[nH]1)[n]([Hg][c]1cc([N+](=O)[O-])ccc1O)c[n+]2[C@H]1O[C@H](CO)[C@@H](O)[C@@H]1O | x | x | 12 | x | x | 60*
FC(F)(F)c1nc2ccc(SSc3ccc4nc(C(F)(F)F)[nH]c4c3)cc2[nH]1 | x | x | 21 | x | x | 79*
CCC(N)C(O)c1ccc(O)c(O)c1 (stereo unspecified) | x | x | 74* | x | x | 12
C[C@@H]1CC[C@@H]2N(C1)C[C@@H]1[C@](O)([C@H](O)C[C@]3(O)[C@H]4CC[C@@H]5[C@]6(O)O[C@@]4(C[C@@]13O)[C@@]5(C)CC[C@H]6O)[C@@]2(C)O | x | x | 11 | x | x | 48*
C[C@@]12C[C@@H](c3ccoc3)OC(=O)[C@@H]1CC[C@]1(C)C2[C@H]2C=C[C@]1(O)C(=O)O2 (stereo partly specified) | x | x | 14 | x | x | 10
Cc1ccc(N2C(=O)NC(=O)/C(=C\C=C\c3ccco3)C2=O)cc1C | -13 | 6 | -95 | 0 | -1 | 88*
O=C1N[C@]2(CN3CCC2CC3)C(=O)N1CN(Cc1ccccc1)c1ccccc1 | x | x | 8 | x | x | 54*
COc1ccc2c(c[n+](C)c3c4cc5c(cc4ccc23)OCO5)c1OC | x | x | -26 | x | x | 118*
CCCSc1ncc(CN2C3CCC2CC(O)(c2ccc(OC)cc2)C3)cn1 (stereo unspecified) | x | x | -61 | x | x | 3
C=CCN1C(=O)NC(=O)/C(=C/C=C/c2ccccc2)C1=O | 6 | -19 | -67 | 1 | -4 | 129*
O=C1NC(=O)N(c2ccc3c(c2)OCO3)C(=O)/C1=C/c1cccs1 | -8 | -9 | -84 | -1 | -17 | 92*
CNc1ccc2oc(C[C@H]3O[C@@]4(CC[C@H]3C)O[C@H]([C@H](C)C(=O)c3ccc[nH]3)[C@H](C)C[C@H]4C)nc2c1C(=O)O | x | x | 57 | x | x | 71*
COc1cccc(CNC(=O)CN2C3CCC2CC(O)(c2ccco2)C3)c1 (stereo unspecified) | x | x | -35 | x | x | x
O=C1CC2(CCNCC2)Oc2ccc(F)cc21 | x | x | -46 | x | x | 6
Cc1[nH]c2ccc(F)cc2c1CC(=O)N(CCN(C)C)Cc1ccc(F)cc1 | x | x | -88 | x | x | 6
O=C(CN1C(=O)CN=C(c2ccsc2)c2c1sc1c2CCCC1)N1CCCCC1 | x | x | 15 | x | x | 13

High-throughput results as filed in PubChem BioAssay.
